From PubChem BioAssay (NCATS) come the findings set out here.

Results filed as inconclusive are left out. Active and inactive are the calls of the source. Unless noted, the call rests on the fitted dose curve; in most records, active means well fitted cell-killing curve with a large enough effect; inconclusive means small, poorly fitted or top-dose-only effect; inactive means flat fitted curve, though single readings scatter.

The nature of assay [1]: Cell Viability - LYMP2-020 (AID 986).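 Further: series mostly up to about 92 µM; plate controls were DMSO only for no effect and tetraoctylammonium bromide at 92 µM for full effect; nearly all actives have a fitted effect of over 55% in size.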 A digest of the protocol:
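Human lymphoblastoid LYMP2-020 cells (2500/well) preincubated 5 h at 37 C, then treated 24 h at 37 C. Viability measured as intracellular ATP by CellTiter-Glo luminescence after 30 min at room temperature; AC50 from Hill fits.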

Assay [2] is described as follows: Cell Viability - LYMP2-022 (AID 987).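 Further: 0% = DMSO alone and full effect = tetraoctylammonium bromide at 92 µM; nearly all actives have a fitted effect of over 55% in size.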 A digest of the protocol:
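LYMP2-022 lymphoblastoid cells (2500/well, complete medium) were treated with compounds for 24 hours at 37 C; intracellular ATP was then read by CellTiter-Glo luminescence after 30 min at room temperature. AC50 values were derived from Hill-equation fits.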

Assay [3] is described as follows: Cell Viability - LYMP2-024 (AID 988).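 Further: plate controls were DMSO only for no effect and 92 µM tetraoctylammonium bromide for full effect; nearly all actives have a fitted effect of over 60% in size.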 A digest of the protocol:
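Human lymphoblastoid LYMP2-024 cells (2500/well) rested 5 hr, then treated with compound for 24 hr at 37 C in complete medium. Viability was measured as intracellular ATP by CellTiter-Glo luminescence. AC50 values came from Hill-equation fits.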

A short description of assay [4]: Cell Viability - LYMP2-026 (AID 989). Further: on the % scale 0 is the no-effect control and ±100 the full control effect; nearly all actives have a fitted effect of over 50% in size. The method, boiled down: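 Human lymphoblastoid LYMP2-026 cells, 2500/well, exposed to compound 24 h at 37 C in complete medium. Viability as intracellular ATP by CellTiter-Glo luminescence; AC50 from Hill fits of qHTS concentration-response.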
The nature of assay [5]: Cell Viability - LYMP1-002 - Assay at 24 hr (AID 993). Further: on the % scale 0 is the no-effect control and ±100 the full control effect. A digest of the protocol:
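Human lymphoblastoid LYMP1-002 cells (2500/well) treated 24 h at 37 °C; viability as intracellular ATP by CellTiter-Glo luminescence. Tetraoctylammonium bromide as positive control; AC50 from Hill-equation fits of qHTS concentration-response.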

Assay [6] is described as follows: Cell Viability - LYMP1-002 - Assay at 40 hr (AID 994).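 Further: 0% = DMSO only and full inhibition = 92 µM tetraoctylammonium bromide; nearly all actives have a fitted effect of over 60% in size.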 A digest of the protocol:
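LYMP1-002 human lymphoblastoid cells (2500/well, complete medium) were treated with compounds for 40 hr at 37 C. Intracellular ATP was measured by CellTiter-Glo luminescence, and AC50 values came from Hill-equation fits of concentration-response data; tetraoctylammonium bromide was the positive control.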

Assay [7] in a line: qHTS Assay for Identification of Small Molecule Inducers of Hypoxia Response (AID 2120; active means well fitted curve in the direction sought with a large enough effect in the signal ratio, with a control signal flat, not every such curve was filed as active; the % refers to the signal ratio; further: 0% is about no effect). A digest of the protocol:
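HRE-bla ME-180 cells in Opti-MEM with 0.5% dialyzed FBS, pre-plated 4-5 h, then compound titration for 17 h at 37 degrees Celsius. CCF4 loaded 2.5 h at room temperature; 460/530 nm ratio gave %Activity and AC50 for induction.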

In assay [8] the target is Estrogen receptor (Homo sapiens) (UniProt P03372). Nature of the assay: qHTS assay for small molecule antagonists of estrogen receptor alpha signaling (AID 588513; active means well fitted curve in the direction sought with a large enough effect in the signal ratio, with a control signal flat, not every such curve was filed as active; the % refers to the signal ratio; further: on the % scale 0 is the no-effect control and ±100 the full control effect). The method, boiled down:
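Beta-lactamase reporter, antagonist mode, HEK 293 GripTite cells; 0.5nM E2 stimulus, 18 h, 37 C; CCF4 dye 2 h RT; fluorescence. IC50 and efficacy from Hill fits, normalized to E2 and DMSO.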

Assay [9] has as its target Glucocorticoid receptor (Homo sapiens) (UniProt P04150). Description: qHTS assay for small molecule agonists of glucocorticoid receptor signaling (AID 588532; active means well fitted curve in the direction sought with a large enough effect in the signal ratio, with a control signal flat; the % refers to the signal ratio;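 further: 100% = dexamethasone at 0.1 µM and 0% = DMSO only wells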). The note with it: HeLa MMTV-bla, beta-lactamase ratio, agonist, 18 h; stronger effect = higher value; percent of dexamethasone control, DMSO zero. The method, boiled down:
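Cells were plated and rested 3-5 h at 37 C, compounds were added in titration and incubated 18 h, then CCF4 substrate was loaded for 2 h at RT before reading blue/green fluorescence. EC50 came from Hill-equation fitting.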

Assay [10] has the same target. Nature of the assay: qHTS assay for small molecule antagonists of glucocorticoid receptor signaling (AID 588533; active means well fitted inhibition curve with a large enough effect in the signal ratio, with a control signal flat, not every such curve was filed as active; the % refers to the signal ratio; further: on the % scale 0 is the no-effect control and ±100 the full control effect). A digest of the protocol: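 Antagonist-mode qHTS: compound titrations added to GRE-bla HeLa cells, then dexamethasone 2 nM final; 18 h, 37 C. CCF4 FRET fluorescence normalized to dexamethasone and DMSO; IC50 from Hill fit.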
The nature of assay [11]: qHTS assay for small molecule antagonists of peroxisome proliferator-activated receptor delta signaling (AID 588535; active means well fitted inhibition curve with a large enough effect in the signal ratio, with a control signal flat, not every such curve was filed as active; the % refers to the signal ratio;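 on max response: cells co-treated with a PPAR-delta agonist as stimulator during compound exposure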). The following applies: HEK293T PPARd-UAS-bla, beta-lactamase FRET ratio, 18 h; 460 nm channel. The method, boiled down:
(§1)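 Antagonist-mode beta-lactamase reporter (GeneBLAzer PPAR-delta-UAS-bla) in HEK293T cells, 2% charcoal/dextran FBS, 4000 cells/well. Compound titrations, 18 h at 37 C; CCF4 ratio read, IC50 and efficacy from Hill fits.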

Assay [12] addresses Peroxisome proliferator-activated receptor delta (Homo sapiens) (UniProt Q03181). The description is as above. The method, boiled down: as §1
In assay [13] the target is Peroxisome proliferator-activated receptor gamma (Homo sapiens) (UniProt P37231). Description: qHTS assay for small molecule agonists of peroxisome proliferator-activated receptor gamma signaling (AID 588536; active means well fitted curve in the direction sought with a large enough effect in the signal ratio, with a control signal flat, not every such curve was filed as active; the % refers to the signal ratio;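 further: 0% = DMSO basal wells and 100% = rosiglitazone at 2 µM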). The method, boiled down:
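GeneBLAzer PPAR-gamma-UAS-bla HEK293 cells in 1% charcoal/dextran-treated FBS medium were treated 16 h at 37 C with compounds. Beta-lactamase activity was read by CCF4 ratio (460/530 nm). Response was normalized to 2 uM rosiglitazone (100%) and DMSO, then Hill-fitted for EC50 and efficacy.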

Assay [14] shares this target. Description: qHTS assay for small molecule antagonists of peroxisome proliferator-activated receptor gamma signaling (AID 588537; active means well fitted inhibition curve with a large enough effect in the signal ratio, with a control signal flat, not every such curve was filed as active; the % refers to the signal ratio;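 further: reporter cells co-stimulated with 50 nM rosiglitazone agonist during compound treatment; % of control where 0% means no effect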). A digest of the protocol: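 PPARγ-UAS-bla HEK293 cells (3000/well) in 1% charcoal/dextran-stripped FBS are treated with compound, then stimulated with 50 nM rosiglitazone for 16 h at 37 °C. Read-out is CCF4 β-lactamase fluorescence after 2 h at RT. IC50 comes from Hill fits normalised to rosiglitazone and DMSO.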

Assay [15] concerns the target Vitamin D3 receptor (Homo sapiens) (UniProt P11473). Description: qHTS assay for small molecule antagonists of vitamin D receptor signaling (AID 588541; calls by dose curve;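 further: receptor activated by calcitriol during compound treatment; series mostly up to about 77 µM; on the % scale 0 is the no-effect control and ±100 the full control effect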). A digest of the protocol:
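VDR-UAS-bla HEK293T cells in 2% charcoal-stripped FBS were stimulated with 1-alpha,25-dihydroxyvitamin D3 (3 nM final) plus compound for 16 h at 37 C. The beta-lactamase CCF4 readout was normalized to 50 nM agonist and DMSO, and Hill fits gave IC50.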

The target is the same in assay [16]. Description: qHTS assay for small molecule agonists of vitamin D receptor signaling (AID 588543; calls by dose curve;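 further: 0% = DMSO basal and 100% = reference agonist control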). A digest of the protocol:
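β-lactamase reporter, VDR-UAS-bla HEK293T, agonist mode. Cells plated 5 h at 37 °C, compound titration 16 h at 37 °C, CCF4 dye 2 h RT, ratio 460/530 nm. Hill fit → EC50, efficacy vs 50 nM 1α,25-(OH)2D3.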

For assay [17], the target named is Bile acid receptor (Homo sapiens) (UniProt Q96RI1). Description: qHTS assay for small molecule antagonists of farnesoid X receptor signaling (AID 588526; calls by dose curve; further: on the % scale 0 is the no-effect control and ±100 the full control effect). The method, boiled down:
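Antagonist mode: titrated compounds tested against chenodeoxycholic acid stimulation (normalized to 50 uM CDCA and DMSO) in GeneBLAzer HEK293T cells for 16 h. Beta-lactamase read by CCF4 fluorescence; IC50 from Hill fits.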

For assay [18], the target named is Androgen receptor (Homo sapiens) (UniProt P10275). Nature of the assay: qHTS assay for small molecule antagonists of androgen receptor signaling (AID 588516; active means well fitted curve in the direction sought with a large enough effect in the signal ratio, with a control signal flat, not every such curve was filed as active; the % refers to the signal ratio; further: on the % scale 0 is the no-effect control and ±100 the full control effect). A digest of the protocol:
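HEK293 AR-UAS-bla cells, 10% dialyzed FBS medium; cpd titration + R1881 10 nM final, 16 h 37 C; CCF4 2 h RT; FRET ratio; IC50/efficacy via Hill fit.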

For assay [19] the target is unchanged. Description: qHTS assay for small molecule agonists of androgen receptor signaling (AID 588515; active means well fitted curve in the direction sought with a large enough effect in the signal ratio, with a control signal flat; the % refers to the signal ratio; further: on the % scale 0 is the no-effect control and ±100 the full control effect). The following applies: AR-UAS-bla HEK293, beta-lactamase ratio, agonist 16 h; stronger effect = higher value. The method, boiled down: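 EC50 and efficacy came from Hill fits of titrations (up to 92 uM) normalized to 30 nM R1881 as 100% and DMSO as 0%. Compound exposure was 16 h at 37 C on AR-UAS-bla HEK293 cells, with a 405/460/530 nm CCF4 fluorescence read.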

Sequence of Bile acid receptor (Homo sapiens) (Q96RI1 whole entry, looked up): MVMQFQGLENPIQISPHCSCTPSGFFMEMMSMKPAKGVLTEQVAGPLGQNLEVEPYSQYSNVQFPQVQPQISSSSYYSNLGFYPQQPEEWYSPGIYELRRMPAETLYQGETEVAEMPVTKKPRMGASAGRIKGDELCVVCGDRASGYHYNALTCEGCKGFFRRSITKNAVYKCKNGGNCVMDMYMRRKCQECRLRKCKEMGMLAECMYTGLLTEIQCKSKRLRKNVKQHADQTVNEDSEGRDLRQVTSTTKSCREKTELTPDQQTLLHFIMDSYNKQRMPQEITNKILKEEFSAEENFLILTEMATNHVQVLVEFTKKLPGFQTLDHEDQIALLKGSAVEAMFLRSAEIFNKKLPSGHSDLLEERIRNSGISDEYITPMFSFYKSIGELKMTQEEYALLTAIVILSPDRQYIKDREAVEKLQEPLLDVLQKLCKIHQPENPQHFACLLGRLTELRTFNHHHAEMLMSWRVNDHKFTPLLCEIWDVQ
Sequence of Peroxisome proliferator-activated receptor gamma (Homo sapiens) (P37231 whole entry, looked up): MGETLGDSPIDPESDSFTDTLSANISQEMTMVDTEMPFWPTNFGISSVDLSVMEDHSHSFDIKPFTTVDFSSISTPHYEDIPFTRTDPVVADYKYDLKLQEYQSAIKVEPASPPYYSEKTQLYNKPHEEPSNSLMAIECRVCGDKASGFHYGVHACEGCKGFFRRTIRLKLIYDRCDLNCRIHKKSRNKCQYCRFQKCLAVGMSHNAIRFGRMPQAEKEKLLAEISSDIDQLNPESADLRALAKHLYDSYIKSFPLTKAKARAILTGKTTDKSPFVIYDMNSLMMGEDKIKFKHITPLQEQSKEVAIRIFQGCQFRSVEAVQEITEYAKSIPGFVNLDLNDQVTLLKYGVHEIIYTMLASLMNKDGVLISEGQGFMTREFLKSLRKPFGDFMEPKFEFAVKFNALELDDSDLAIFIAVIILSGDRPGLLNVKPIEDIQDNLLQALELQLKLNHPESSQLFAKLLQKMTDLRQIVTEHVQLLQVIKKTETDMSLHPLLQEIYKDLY
Sequence of Androgen receptor (Homo sapiens) (P10275 whole entry, looked up): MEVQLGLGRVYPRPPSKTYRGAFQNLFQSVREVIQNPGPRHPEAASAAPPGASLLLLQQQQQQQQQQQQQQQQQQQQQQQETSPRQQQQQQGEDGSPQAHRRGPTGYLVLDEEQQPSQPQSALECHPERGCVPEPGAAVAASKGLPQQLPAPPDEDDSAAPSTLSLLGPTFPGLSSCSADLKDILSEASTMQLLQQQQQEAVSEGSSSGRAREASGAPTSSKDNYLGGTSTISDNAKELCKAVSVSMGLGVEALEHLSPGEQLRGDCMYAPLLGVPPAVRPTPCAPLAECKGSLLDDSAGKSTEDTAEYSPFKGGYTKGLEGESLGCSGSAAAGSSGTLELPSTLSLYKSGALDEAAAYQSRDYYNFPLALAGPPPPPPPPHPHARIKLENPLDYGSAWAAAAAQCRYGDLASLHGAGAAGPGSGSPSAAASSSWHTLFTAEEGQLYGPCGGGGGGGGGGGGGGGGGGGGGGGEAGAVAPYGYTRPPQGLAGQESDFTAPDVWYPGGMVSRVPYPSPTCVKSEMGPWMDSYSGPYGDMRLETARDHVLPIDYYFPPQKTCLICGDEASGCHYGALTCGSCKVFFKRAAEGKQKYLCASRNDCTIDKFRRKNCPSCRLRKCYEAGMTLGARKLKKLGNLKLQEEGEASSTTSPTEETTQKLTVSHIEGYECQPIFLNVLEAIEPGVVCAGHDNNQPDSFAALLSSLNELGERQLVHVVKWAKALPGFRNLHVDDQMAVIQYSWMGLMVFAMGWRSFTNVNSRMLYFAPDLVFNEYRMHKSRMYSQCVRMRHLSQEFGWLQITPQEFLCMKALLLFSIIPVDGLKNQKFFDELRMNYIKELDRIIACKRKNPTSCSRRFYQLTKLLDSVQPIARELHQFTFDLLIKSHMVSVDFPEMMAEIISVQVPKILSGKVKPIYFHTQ
Sequence of Glucocorticoid receptor (Homo sapiens) (P04150 whole entry, looked up): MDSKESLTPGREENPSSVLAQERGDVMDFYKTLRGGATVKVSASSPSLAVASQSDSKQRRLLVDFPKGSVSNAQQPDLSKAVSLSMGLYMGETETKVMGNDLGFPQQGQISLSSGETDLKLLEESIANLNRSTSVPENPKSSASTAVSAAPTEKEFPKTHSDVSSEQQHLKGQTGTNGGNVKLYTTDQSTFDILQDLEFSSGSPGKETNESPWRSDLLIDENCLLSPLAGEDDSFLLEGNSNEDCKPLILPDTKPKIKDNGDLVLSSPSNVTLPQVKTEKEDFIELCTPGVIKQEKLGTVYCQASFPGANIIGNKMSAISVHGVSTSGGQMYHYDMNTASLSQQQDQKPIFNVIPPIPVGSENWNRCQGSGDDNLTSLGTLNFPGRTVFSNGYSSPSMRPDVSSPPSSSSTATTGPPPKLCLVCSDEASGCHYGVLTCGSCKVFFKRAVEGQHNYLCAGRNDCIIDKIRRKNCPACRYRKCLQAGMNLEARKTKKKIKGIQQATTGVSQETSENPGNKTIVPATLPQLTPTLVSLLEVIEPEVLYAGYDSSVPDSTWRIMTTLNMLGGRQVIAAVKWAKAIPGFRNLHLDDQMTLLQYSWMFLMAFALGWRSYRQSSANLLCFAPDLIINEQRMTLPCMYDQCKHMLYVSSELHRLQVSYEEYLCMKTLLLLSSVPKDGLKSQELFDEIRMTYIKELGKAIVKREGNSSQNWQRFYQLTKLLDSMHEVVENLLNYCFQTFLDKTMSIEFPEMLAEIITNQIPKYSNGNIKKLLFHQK
Sequence of Peroxisome proliferator-activated receptor delta (Homo sapiens) (Q03181 whole entry, looked up): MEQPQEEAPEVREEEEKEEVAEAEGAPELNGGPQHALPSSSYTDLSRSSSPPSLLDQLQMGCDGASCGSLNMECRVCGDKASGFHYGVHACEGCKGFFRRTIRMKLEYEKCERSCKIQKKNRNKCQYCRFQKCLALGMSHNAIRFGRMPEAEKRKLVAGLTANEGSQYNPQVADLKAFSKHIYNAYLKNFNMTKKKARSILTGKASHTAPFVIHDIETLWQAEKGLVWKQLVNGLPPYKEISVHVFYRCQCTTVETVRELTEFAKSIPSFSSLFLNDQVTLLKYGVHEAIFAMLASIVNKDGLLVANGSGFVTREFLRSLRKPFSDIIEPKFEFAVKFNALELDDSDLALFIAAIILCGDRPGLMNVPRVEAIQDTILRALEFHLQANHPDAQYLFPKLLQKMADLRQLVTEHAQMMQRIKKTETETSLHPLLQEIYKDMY
Sequence of Estrogen receptor (Homo sapiens) (P03372 whole entry, looked up): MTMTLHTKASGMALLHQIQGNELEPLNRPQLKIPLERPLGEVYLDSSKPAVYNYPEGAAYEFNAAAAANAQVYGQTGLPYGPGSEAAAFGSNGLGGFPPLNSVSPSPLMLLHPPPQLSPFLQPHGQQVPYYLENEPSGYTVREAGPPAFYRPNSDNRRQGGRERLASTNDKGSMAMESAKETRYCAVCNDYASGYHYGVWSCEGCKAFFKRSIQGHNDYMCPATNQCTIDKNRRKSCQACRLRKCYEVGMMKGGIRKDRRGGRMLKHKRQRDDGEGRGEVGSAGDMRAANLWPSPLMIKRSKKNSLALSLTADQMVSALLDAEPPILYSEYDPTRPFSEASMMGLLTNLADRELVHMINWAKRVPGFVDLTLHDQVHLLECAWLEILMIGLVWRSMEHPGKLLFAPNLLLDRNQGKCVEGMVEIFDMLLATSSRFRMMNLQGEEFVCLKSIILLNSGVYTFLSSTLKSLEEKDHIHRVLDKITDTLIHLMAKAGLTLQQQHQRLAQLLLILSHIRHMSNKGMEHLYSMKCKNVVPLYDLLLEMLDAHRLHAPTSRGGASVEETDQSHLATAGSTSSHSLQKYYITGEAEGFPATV
Sequence of Vitamin D3 receptor (Homo sapiens) (P11473 whole entry, looked up): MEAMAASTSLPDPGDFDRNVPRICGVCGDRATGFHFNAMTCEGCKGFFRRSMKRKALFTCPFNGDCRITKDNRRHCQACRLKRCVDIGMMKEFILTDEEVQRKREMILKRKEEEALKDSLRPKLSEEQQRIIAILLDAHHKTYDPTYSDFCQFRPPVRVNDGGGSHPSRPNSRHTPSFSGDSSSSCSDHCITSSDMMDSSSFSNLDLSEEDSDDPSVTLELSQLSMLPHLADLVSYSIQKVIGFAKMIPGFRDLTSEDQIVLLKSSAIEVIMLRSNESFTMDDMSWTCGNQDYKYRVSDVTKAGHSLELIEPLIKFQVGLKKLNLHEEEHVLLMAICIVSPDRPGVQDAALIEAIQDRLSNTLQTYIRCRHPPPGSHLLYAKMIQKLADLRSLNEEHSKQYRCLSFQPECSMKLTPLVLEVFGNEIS

`CCCCCCCCC`: the Potency entry in assay [1], in assay [2], in assay [3], in assay [5], in [6] and in assay [12] was “inactive” in each case. Moreover, the molecule was called inactive in [4], in [7], in assay [8], in [10], in assay [13] and in [14]. Besides, the result in assay [15] and in assay [16] was inactive. In addition, in assay [9], the activation is -2.92% (inactive). For the same molecule, in [11], the max response was 3.26%.

As for `Nc1cc(Cl)c([N+](=O)[O-])cc1O`, the Potency entry in [1], in assay [2], in assay [3], in [5] and in assay [6] was “inactive” in each case. In addition, the result in assay [4], in assay [7], in assay [8], in assay [17], in assay [15] and in [16] was inactive. For the same molecule, in assay [9], the activation was -1.56% (inactive).

Turning to `CCCCCCCCC/C=C/CC1CC(=O)OC1=O` (stereo not drawn), the Potency entry in assay [1], in assay [2], in assay [3], in assay [5] and in assay [6] was “inactive” throughout. The result in [4], in assay [7], in [8], in assay [18], in [17] and in assay [10] was inactive. Moreover, the molecule was classed as inactive in assay [13], in assay [15] and in [16]. Further, the activation in assay [9] was 0.907% (inactive).

As for `CCOC(C)(C)C`, the Potency entry in [1], in [2], in assay [3], in assay [5], in [6] and in assay [12] was “inactive” throughout. Besides, the call in assay [4], in assay [7], in assay [8], in assay [17], in assay [13] and in assay [14] was inactive. In addition, the molecule was called inactive in [15] and in [16]. Also, the max response in assay [11] is -1.23%.

For `C=CCOC(=O)COCCC(C)C`, the Potency entry in assay [1], in assay [2], in assay [3], in [5], in assay [6] and in [12] was “inactive” in each case. Besides, the call in assay [4], in [7], in assay [8], in assay [10] and in [13] was inactive. Besides, the activation in assay [9] is -3.64% (inactive). Moreover, the max response in assay [11] turned out to be 79.8%.

`Nc1ccc(Cl)cc1[N+](=O)[O-]`: the Potency entry in assay [1], in assay [2], in [3], in assay [5], in [6] and in assay [12] was “inactive” in each case. For the same molecule, the molecule was classed as inactive in assay [4], in assay [7], in assay [8], in assay [18], in assay [10] and in assay [13]. The molecule was classed as inactive in [14], in assay [15] and in assay [16]. Also, the activation in assay [19] is 7.43% (inactive); in assay [9], -4.92% (inactive). In [11], the max response is 66.3%.

In the case of `Clc1cc(Cl)cc(Cl)c1`, the Potency result in [1], in assay [2], in [5], in assay [6] and in assay [12] was “inactive” throughout. Besides, the molecule was classed as inactive in [4], in [7], in assay [8], in assay [10], in [13] and in [15]. Besides, the call in assay [16] was inactive. For the same molecule, the activation in [9] was 5.2% (inactive). The max response in assay [11] was -6.75%.

Consider `CC(=O)Nc1ccc(C)cc1`, for which the Potency entry in [1], in [2], in assay [3], in [5], in assay [6] and in assay [12] was “inactive” each time. The molecule was called inactive in assay [4], in assay [7], in [8], in assay [10], in assay [13] and in [15]. The call in assay [16] was inactive. Also, the activation in [9] was 8.72% (inactive). Also, the max response in assay [11] is -10.7%.

As for `Cc1cccc2sc(N)nc12`, the Potency entry in assay [1], in [2], in assay [3], in assay [5], in assay [6] and in assay [12] was “inactive” throughout. The molecule was classed as inactive in [7], in [8], in [10], in [13], in assay [14] and in assay [15]. Besides, the result in assay [16] was inactive. For the same molecule, in [9], the activation is -9.53% (inactive). Further, the max response in [11] was found to be 24.8%.
